Consider eight compounds from PubChem BioAssay (NCATS).

Inconclusive results are not listed. Calls of active or inactive are those of the source. Unless noted, calls follow the shape of the dose curve; as a rule, active = well fitted curve in the direction sought with a large enough effect; inconclusive = small, poorly fitted or top-dose-only effect, or another doubt; inactive = no such curve, though single readings can be large; an effect the other way counts as inactive or inconclusive.

A short description of assay [1]: qHTS profiling of the MIPE4 collection as inhibitors of Plasmodium falciparum (3D7) proliferation (AID 743344; call rule not given here;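 also: scaled between DMSO vehicle wells and 0.29 µM artemisinin as full inhibition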). As to conditions: P. falciparum 3D7 in erythrocytes, SYBR Green DNA fluorescence, 72 h; at 28.5 µM unless noted. The essentials: (§1)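 Erythrocytes infected with P. falciparum (0.3% parasitemia, 2.5% hematocrit) incubated with compounds 72 h at 37 C, 5% CO2. Lysis with saponin/Triton buffer containing SYBR Green I, overnight at room temperature in the dark; DNA fluorescence (485/535 nm) normalised to 0.29 uM artemisinin and DMSO.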

A short description of assay [2]: qHTS profiling of the MIPE4 collection as inhibitors of Plasmodium falciparum (DD2) proliferation (AID 743345; call rule not given here). As to conditions: P. falciparum Dd2 in erythrocytes, SYBR Green DNA, 72 h; at 28.5 µM unless noted. In a few lines:
as §1
A general note: Quantitative high-throughput screening tests each substance at several concentrations.

Assay [3] in a line: qHTS profiling of the MIPE4 collection as inhibitors of Plasmodium falciparum (DD2) proliferation (Rep 2) (AID 743346; call rule not given here). The settings on record: P. falciparum Dd2 in erythrocytes, SYBR Green DNA, 72 h; at 28.5 µM unless noted. The essentials:
as §1

Assay [4] is described as follows: qHTS profiling of the MIPE4 collection as inhibitors of Plasmodium falciparum (HB3) proliferation (AID 743347; call rule not given here;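 also: plate controls were DMSO vehicle wells for no effect and artemisinin wells for full effect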). As to conditions: P. falciparum HB3 in erythrocytes, SYBR Green DNA, 72 h; at 28.5 µM unless noted. The essentials: as §1
The nature of assay [5]: High-throughput drug toxicity screening in the BPDCN cell line Cal-1 (AID 1224825; call rule not given here). The settings on record: Cal-1 BPDCN cell viability, qHTS; at 45.8 µM (top of the series) unless noted. In a few lines: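 Exponentially growing Cal-1 cells, 500 per well in phenol red-free RPMI with 10% FBS, were exposed to compounds for 48 h at 37 °C, 5% CO2. Viability was read by CellTiter-Glo luminescence and normalised to DMSO (100%) and 9.2 uM bortezomib (0%).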

Assay [6] in a line: qHTS assay for measurement of the activity of small molecule inhibitors on Zika virus induced Caspase-3 activity in human iPSC derived neural progenitor cells (hNPCs) (AID 1224857). Also: nearly all actives have a fitted effect of over 65% in size. Also: potency is read from the fitted curve at half-maximal effect. The essentials:
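Values are percent inhibition of virus-induced caspase-3/7 signal, scaled between uninfected cells and ZIKV-infected cells. Infection used 2 FFU/cell for 6 h after 1 h compound exposure.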

Assay [7] can be described thus: qHTS assay for measurement of the activity of small molecule inhibitors on Zika virus induced Caspase-3 activity in human astrocytoma cells (AID 1224859). Also: potency is read from the fitted curve at half-maximal effect. The essentials: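 Compound added 1 h pre-infection; ZIKV 2 FFU/cell on SNB-19 cells, 6 h, 37 C/5% CO2. Caspase-Glo 3/7 luminescence; values as % inhibition of ZIKV-induced caspase activity.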
Assay [8] is described as follows: qHTS Screen of the MIPE 4.0 Collection Against Ewings Sarcoma (RDES) (AID 1259252). Also: nearly all actives have a fitted effect of over 35% in size. Also: potency is read from the fitted curve at half-maximal effect. In a few lines: (§2)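 Here, cells in 5% FBS RPMI were exposed for two days (48 h) to compound dilutions added four hours after plating. ATP-based CellTiter-Glo luminescence measured viability, normalized to vehicle and no-cell blanks.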
A short description of assay [9]: qHTS Screen of the MIPE 4.0 Collection Against Ewings Sarcoma (EW8) (AID 1259255). Also: nearly all actives have a fitted effect of over 35% in size. Also: potency is read from the fitted curve at half-maximal effect.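 As to viability: 100% = DMSO-treated cells and 0% = medium-only wells without cells.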 In a few lines:
as §2

Assay [10] in a line: qHTS Screen of the MIPE 4.0 Collection Against Ewings Sarcoma (TC32) (AID 1259256). Also: nearly all actives have a fitted effect of over 45% in size. Also: potency is read from the fitted curve at half-maximal effect. The essentials:
as §2

Assay [11] can be described thus: qHTS profiling for inhibitors of Plasmodium falciparum (HB3) proliferation (AID 743324).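 Also: 100% = DMSO vehicle wells and 0% = artemisinin-treated control wells.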 The settings on record: Plasmodium falciparum HB3 blood-stage proliferation; at 28.7 µM (top of the series) unless noted. In a few lines:
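P. falciparum HB3 grown in erythrocytes (0.3% parasitemia, 2.5% hematocrit final) with compound for 72 h at 37 C, 5% CO2. Parasite DNA detected by SYBR Green after saponin/triton lysis overnight; normalized to 0.29 uM artemisinin and DMSO.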

The nature of assay [12]: Identifying Small Molecule Inhibitors of Pancreatic Cancer Stem Cells (A2780, Spheroid) (AID 1259357).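 Also: spheroids pre-formed over 14 days in stem cell medium on hydrogel; compound exposure lasted 48 h before the ATP luminescence read; 100% = DMSO treated cells and 0% = wells without cells.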 As to conditions: Potency: A2780 spheroid viability. The essentials:
(§3)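 After a 4 h attachment period, compounds were pinned into wells and cultures held 48 h under standard incubator conditions. Viability was then measured as CellTiter-Glo luminescence following 10 min at room temperature.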

Assay [13] can be described thus: Identifying Small Molecule Inhibitors of Pancreatic Cancer Stem Cells (SN12C, Adherent) (AID 1259358).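 Also: cell survival measured after 48 h of compound exposure.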 Also: potency is read from the fitted curve at half-maximal effect. In a few lines:
(§4)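 Luminescent ATP readout (CellTiter-Glo) quantifies surviving cells after a 48 h drug incubation. Normalization uses DMSO wells as no inhibition and media-only wells as full inhibition; bortezomib served as positive control.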

Assay [14] is described as follows: Identifying Small Molecule Inhibitors of Pancreatic Cancer Stem Cells (SN12C, Spheroid) (AID 1259360). Also: potency is read from the fitted curve at half-maximal effect.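 As to viability (% of control): 100% = DMSO-treated cells and 0% = wells without cells.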 As to conditions: Potency: SN12C spheroid viability. In a few lines: as §3
The nature of assay [15]: Identifying Small Molecule Inhibitors of Pancreatic Cancer Stem Cells (A278, Adherent) (AID 1259361). Also: nearly all actives have a fitted effect of over 35% in size.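 As to viability (% of control): 100% = DMSO-treated cells and 0% = cell-free media-only wells.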 In a few lines: as §4
Assay [16] can be described thus: qHTS Screen of the MIPE 4.0 Collection Against Ewings Sarcoma (TC71) (AID 1259253). Also: nearly all actives have a fitted effect of over 40% in size. Also: potency is read from the fitted curve at half-maximal effect. In a few lines:
as §2

The compound `CN1CCN(c2cccc(Nc3nc4c(-c5ccc(S(C)(=O)=O)cc5)cccn4n3)c2)CC1` came in with a parasite growth, % of DMSO control in assay [1] of 11.4%. Moreover, in assay [2], the parasite growth remaining, % of DMSO control (lower = more inhibition) worked out at 11.3%. In addition, the parasite growth, % of control (lower = inhibition) in assay [3] worked out at 11.4%. The growth, % of control in assay [4] turned out to be 10.2%. Also, the viability (% of control) in assay [5] turned out to be 50.9%. In addition, the Potency result in assay [6] and in assay [7] was “inactive” each time. In addition, the Potency is 3.72 µM (active) in [8], 5.9 µM (active) in [9] and 2.35 µM (active) in assay [10].
As to `CN1C(=O)C(Cc2c[nH]c3ccccc23)NC1=S` (stereo not given), in assay [11], the remaining proliferation (% of control), lower = more inhibition was 73.5%. The compound also had a parasite growth, % of DMSO control in assay [1] of 338%. The compound further showed a parasite growth remaining, % of DMSO control (lower = more inhibition) in assay [2] of 99%. Further, in [3], the parasite growth, % of control (lower = inhibition) was 123%. Further, the growth, % of control in assay [4] amounted to 245%. In addition, the viability (% of control) in assay [5] came out at 106%. Besides, the Potency entry in [6], in [7], in assay [8], in assay [9], in [10] and in assay [12] was “inactive” in each case. Also, the Potency result in [13] and in [14] was “inactive” each time. Also, the IC50 (viability decrease) entry in assay [15] was “inactive”.
`CCC(=O)N1CCN(c2ccc(-n3c(=O)ccc4cnc5ccc(-c6cnc7ccccc7c6)cc5c43)cc2C(F)(F)F)CC1`: in [11], the remaining proliferation (% of control), lower = more inhibition stood at 2.49%. In assay [1], this compound registered a parasite growth, % of DMSO control of 5.26%. For the same compound, in assay [2], the parasite growth remaining, % of DMSO control (lower = more inhibition) worked out at 8.22%. Moreover, in assay [3], the parasite growth, % of control (lower = inhibition) worked out at 8.45%. In addition, the growth, % of control in assay [4] stood at 4.5%. Besides, in [5], the viability (% of control) stood at 20.2%. Besides, in assay [6], the Potency entry is “inactive”. The Potency was 0.0296 µM (active) in assay [16]; 0.0332 µM (active) in assay [9]; 0.0105 µM (active) in assay [10]; 0.0372 µM (active) in assay [13]; 0.0526 µM (active) in assay [14].
Regarding `C[C@@H](O)[C@H]1C(=O)N2C(C(=O)OCOC(=O)C(C)(C)C)=C(SC3CN(C4=NCCS4)C3)[C@H](C)[C@H]12`, the parasite growth, % of DMSO control in [1] amounted to 66%. Moreover, the parasite growth remaining, % of DMSO control (lower = more inhibition) in assay [2] came to 99.9%. Also, the parasite growth, % of control (lower = inhibition) in assay [3] came to 107%. The growth, % of control in assay [4] amounted to 104%. The viability (% of control) in assay [5] came out at 39.5%. For the same compound, the Potency result in assay [6], in [7], in [8] and in assay [16] was “inactive” throughout.
The compound `Cc1csc(-c2nnc(Nc3ccc(Oc4ncccc4-c4ccnc(N)n4)cc3)c3ccccc23)c1` displayed a remaining proliferation (% of control), lower = more inhibition in [11] of 51.2%. Moreover, in [1], the parasite growth, % of DMSO control worked out at 38.3%. This compound displayed a parasite growth remaining, % of DMSO control (lower = more inhibition) in [2] of 81.1%. In addition, the parasite growth, % of control (lower = inhibition) in assay [3] amounted to 47.8%. The growth, % of control in assay [4] was found to be 26.8%. In addition, the viability (% of control) in assay [5] is 13.3%. Also, the Potency result in assay [7] is “inactive”. Further, the Potency in assay [8] is 0.0296 µM (active).
For the compound `Cc1ccc(NC(=O)c2ccc(CN3CCN(C)CC3)cc2)cc1Nc1nc(-c2cccnc2)cs1`, the remaining proliferation (% of control), lower = more inhibition in assay [11] amounted to 4.39%. Moreover, the parasite growth, % of DMSO control in assay [1] turned out to be 9.29%. Moreover, the parasite growth remaining, % of DMSO control (lower = more inhibition) in assay [2] stood at 12%. In assay [3], the parasite growth, % of control (lower = inhibition) stood at 12.5%. In assay [4], this compound yielded a growth, % of control of 4.3%. For the same compound, the viability (% of control) in assay [5] was 6.7%. Besides, the Potency result in [7], in [12] and in assay [13] was “inactive” throughout. The Potency in [16] was 23.5 µM (active); in assay [9] it was 23.5 µM (active); in assay [10], 26.4 µM (active).
For the compound `c1ccc(CNc2nc(N3CCOc4ccccc43)nc3c2CCCC3)cc1`, the parasite growth, % of DMSO control in [1] was 10.7%. The same compound had a parasite growth remaining, % of DMSO control (lower = more inhibition) in assay [2] of 70.4%. In addition, in [3], the parasite growth, % of control (lower = inhibition) stood at 21.3%. Besides, the growth, % of control in [4] was 8.4%. The viability (% of control) in [5] came out at 95.6%. For the same compound, the Potency entry in assay [6], in assay [7] and in assay [8] was “inactive” throughout.
Compound `O=C(Nc1ccc(OC(F)(F)F)cc1)c1sccc1NCc1ccnc2ccccc12` gave a remaining proliferation (% of control), lower = more inhibition in assay [11] of 58.1%. Moreover, the parasite growth, % of DMSO control in assay [1] was 57%. The same compound came in with a parasite growth remaining, % of DMSO control (lower = more inhibition) in [2] of 85.7%. Besides, the parasite growth, % of control (lower = inhibition) in assay [3] amounted to 82.6%. The same compound registered a growth, % of control in assay [4] of 67.5%. For the same compound, the viability (% of control) in assay [5] amounted to 11.5%. In addition, the Potency is 5.9 µM (active) in assay [6], 6.62 µM (active) in [7], 18.7 µM (active) in assay [9] and 23.5 µM (active) in assay [14]. Besides, the IC50 (viability decrease) in [15] was 20.9 µM (active).
